For this assay, the target named is Beta-2 adrenergic receptor (Homo sapiens) (UniProt P07550). The assay is described as follows: Adrenergic beta2 receptor (ADRB2) small molecule agonists, cell-based qHTS assay (AID 1963593).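 As to activation: CHO cells stably overexpressing human ADRB2.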 The method, boiled down: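 CHO cells stably over-expressing ADRB2 were plated overnight at 37C, then dosed with compounds plus a stimulation mix containing 100uM IBMX and 25uM Ro-20-1724 for 0.5hr at room temperature. cAMP was measured by HTRF competition, 1hr.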
On the technique in general: In qHTS, concentration-response curves come from the screen itself.

Results filed as inconclusive are left out. Where a call stands in place of a potency, no number is given. Values without a mark were called inactive. Calls of active or inactive are those of the source. Calls follow the shape of the full dose curve.
Potency is read from the fitted curve at half-maximal effect.

Sequence of Beta-2 adrenergic receptor (Homo sapiens) (P07550 whole entry, looked up): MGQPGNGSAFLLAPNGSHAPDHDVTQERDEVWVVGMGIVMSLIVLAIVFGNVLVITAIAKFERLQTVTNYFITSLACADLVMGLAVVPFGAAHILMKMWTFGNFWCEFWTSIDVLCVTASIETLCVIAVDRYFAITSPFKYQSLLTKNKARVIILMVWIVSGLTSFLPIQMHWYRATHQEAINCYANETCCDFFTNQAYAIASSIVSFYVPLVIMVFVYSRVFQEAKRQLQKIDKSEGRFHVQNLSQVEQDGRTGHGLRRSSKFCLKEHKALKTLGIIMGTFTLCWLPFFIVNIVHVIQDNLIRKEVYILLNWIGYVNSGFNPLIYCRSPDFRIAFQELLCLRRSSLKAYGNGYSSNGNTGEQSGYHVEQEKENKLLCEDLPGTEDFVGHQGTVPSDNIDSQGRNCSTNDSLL

Regarding `NC(=O)CC[C@@H]1NC(=O)[C@H](Cc2ccccc2)NC(=O)[C@H](Cc2ccc(O)cc2)NC(=O)CCSSC[C@@H](C(=O)N2CCC[C@H]2C(=O)N[C@@H](CCCN=C(N)N)C(=O)NCC(N)=O)NC(=O)[C@H](CC(N)=O)NC1=O`, the Potency result was “inactive”.

With `O=C(OCC(COC(=O)c1ccccc1)(COC(=O)c1ccccc1)COC(=O)c1ccccc1)c1ccccc1`, the Potency result is “inactive”.

`O=C(NS(=O)(=O)/C=C/c1ccccc1)c1ccc(F)cc1Cl`: the Potency entry was “inactive”.

With `Oc1cc2ccccc2cc1O`, the Potency entry was “inactive”.

For the compound `CN1CN(C)CN(C)C1`, the Potency entry is “inactive”.

As for `CCC(=O)O[C@]1(C(=O)CCl)[C@@H](C)C[C@H]2[C@@H]3CCC4=CC(=O)C=C[C@]4(C)[C@@]3(F)[C@@H](O)C[C@@]21C`, the Potency entry was “inactive”.

On to `CCOC(=O)c1ccc(NC(=O)CN2CCCCC2)cc1`, for which the Potency result is “inactive”.

For the compound `NC(=O)c1ccccc1[N+](=O)[O-]`, the Potency entry is “inactive”.

Turning to `O=C1CC2(CCCC2)CC(=O)N1CCNCC1COc2ccccc2O1` (centres undefined), the Potency entry was “inactive”.

As for `CN1CCN(CCCN2c3ccccc3Sc3ccc(C(F)(F)F)cc32)CC1`, the Potency entry was “inactive”.

As for `C=CC(=O)OCC(CO)(COCC(COC(=O)C=C)(COC(=O)C=C)COC(=O)C=C)COC(=O)C=C`, the Potency was 30.3 µM (active).

On to `CCCCCCCC(=O)Oc1c(Br)cc(C#N)cc1Br`, for which the Potency result is “inactive”.

Consider `CCCCCCCCCCCCCCNCCO`, for which the Potency result is “inactive”.

For `CCCCCCCCSCc1cc(C)c(O)c(CSCCCCCCCC)c1`, the Potency result is “inactive”.

Take `CC1=CC(O)CC(C)(C)C1` (centres undefined): the Potency entry is “inactive”.

Regarding `C[n+]1cc2c3c(ccc2c2ccc4cc5c(cc4c21)OCO5)OCO3`, the Potency was 9.2 µM (active).

With `NCCOCCOCCN`, the Potency entry was “inactive”.

For `Oc1ccccc1C=NCc1ccccc1`, the Potency entry was “inactive”.

Turning to `COCCc1ccccn1`, the Potency result is “inactive”.

For `CCC(=O)c1c(O)cc(O)cc1O`, the Potency result was “inactive”.

Take `CC(C)(C)N`: the Potency entry was “inactive”.

For `CCOc1cc(OCC)c(C(C)=O)cc1OCC`, the Potency entry was “inactive”.

Regarding `c1cnc2c(n1)CCCC2`, the Potency result was “inactive”.

In the case of `CCCCOc1ccc(C(=O)CCN2CCCCC2)cc1`, the Potency is 13.3 µM (active).

On to `N#CCC(=O)NN`, for which the Potency entry is “inactive”.

Regarding `CC(C)=NNC(N)=S`, the Potency result is “inactive”.

Consider `CN(C)C/C=C(/c1ccc(Br)cc1)c1cccnc1`, for which the Potency entry is “inactive”.

For the compound `COc1cc(C)ccc1C(C)C`, the Potency entry was “inactive”.

On to `O=C(N[C@@H](Cc1ccccc1)[C@@H](O)C(=O)N1C[C@@H](O)[C@@H](O)C1)c1cc2cc(Cl)ccc2[nH]1`, for which the Potency entry is “inactive”.

For `COc1cccc(-c2ccc(/C=C\CN3CCCCCC3)cc2Cl)c1`, the Potency entry was “inactive”.

In the case of `CC(=O)C(C)=O`, the Potency result is “inactive”.

Regarding `O=C(NCCc1c[nH]c2ccccc12)c1cccnc1`, the Potency result is “inactive”.

Take `CCCCN(CCCC)C(=O)N(CCCC)CCCC`: the Potency result was “inactive”.

As to `Cc1nc(-c2ccc(Cl)cc2)oc1COC(C)(C)C(=O)O`, the Potency entry is “inactive”.

As to `NC(=O)Nc1ccc(Cl)c(Cl)c1`, the Potency result was “inactive”.

For the compound `O=c1c(O)c(-c2ccc(O)cc2O)oc2cc(O)cc(O)c12`, the Potency entry was “inactive”.

As for `CCCCOCCOC(=O)CCCCCCCCC(=O)OCCOCCCC`, the Potency entry is “inactive”.

Turning to `C[C@@H]1CC[C@@]2(OC1)O[C@H]1C[C@H]3[C@@H]4CC[C@H]5C[C@@H](O)CC[C@]5(C)[C@H]4CC(=O)[C@]3(C)[C@H]1[C@@H]2C`, the activation is 3.94% [at 8.39 µM].

For the compound `CC(C)C[C@H](NC(=O)[C@H](CCc1ccccc1)NC(=O)CN1CCOCC1)C(=O)N[C@@H](Cc1ccccc1)C(=O)N[C@@H](CC(C)C)C(=O)[C@@]1(C)CO1`, the Potency entry is “inactive”.

`CO[Si](OC)(OC)OC`: the Potency result was “inactive”.

`Cc1c[nH]c2ccccc12`: the Potency result is “inactive”.

Take `COCC(=O)Nc1c(I)c(C(=O)NCC(O)CO)c(I)c(C(=O)N(C)CC(O)CO)c1I` (centres undefined): the Potency entry is “inactive”.

As to `CCCOC(=O)c1ccc(N)cc1`, the Potency entry is “inactive”.

Regarding `O=C1c2ccccc2C(=O)C1(O)O`, the Potency result is “inactive”.

Consider `O=S(=O)(O)c1ccc(O)c2ncccc12`, for which the Potency result was “inactive”.

`Cc1ccnc2ccccc12`: the Potency result is “inactive”.

Take `O=C(O)CCCC[P+](c1ccccc1)(c1ccccc1)c1ccccc1`: the Potency entry is “inactive”.

Take `CC(C)(C)c1n[nH]c(=S)n(N)c1=O`: the Potency entry is “inactive”.

For `OCCNCc1ccccc1`, the Potency result was “inactive”.

Source of the values: PubChem BioAssay (Tox21).
